# Assay results taken from publication PMC7862700, “An all-to-all approach to the identification of sequence-specific readers for epigenetic DNA modifications on cytosine”.
# Experiments:
# Assay in all cases: DAPPL (digital affinity profiling via proximity ligation, sequencing); 10 mM Tris-HCl pH 7.5, 50 mM NaCl, 1 mM DTT, 4% glycerol, room temperature, 30 min; GST-TFs on glutathione beads, 16-mer random dsDNA library, 0.1% formaldehyde crosslink after washing; high values mean tight binding
# [1] = target: T1, FEV (Homo sapiens, UniProt Q99581 1-238); conditions: protein: recombinant; tags: N-terminal GST; dsDNA, one strand shown
# T1 sequence: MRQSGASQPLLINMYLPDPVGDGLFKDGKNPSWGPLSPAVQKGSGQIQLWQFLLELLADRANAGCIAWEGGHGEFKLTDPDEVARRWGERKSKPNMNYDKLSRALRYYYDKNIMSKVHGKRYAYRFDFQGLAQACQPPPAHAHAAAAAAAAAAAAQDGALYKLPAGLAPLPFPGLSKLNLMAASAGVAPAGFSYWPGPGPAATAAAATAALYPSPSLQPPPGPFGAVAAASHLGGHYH
# How it was run: (§1)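 The binding signal reported is, for every hexamer, its read frequency for a factor over its read frequency for the tag-only sample. Reads came from pools of yeast-expressed, GST-fused human transcription factors on glutathione beads, barcoded with DNA and mixed with that sample, which were incubated with 200 nmole of a random double-stranded 16-mer DNA library in Tris/NaCl/DTT/glycerol buffer at room temperature for 30 min. After washing, the pools were crosslinked with 0.1% formaldehyde, proximity-ligated with BsaI/T4 ligase for 1 h at 37 °C, PCR-amplified and sequenced on an Illumina NextSeq500.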
# [2] = target: ETV5 (Homo sapiens, UniProt P41161 1-510); conditions: protein: recombinant; tags: N-terminal GST; dsDNA, one strand shown
# How it was run: as §1
# [3] = target: HSF1 (Homo sapiens, UniProt Q00613 1-529); conditions: protein: recombinant; tags: N-terminal GST; chain copies: 3; dsDNA, one strand shown
# How it was run: as §1
# [4] = target: T2, SPIC (Homo sapiens, UniProt Q8N5J4 1-248); conditions: protein: recombinant; tags: N-terminal GST; dsDNA, one strand shown
# T2 sequence: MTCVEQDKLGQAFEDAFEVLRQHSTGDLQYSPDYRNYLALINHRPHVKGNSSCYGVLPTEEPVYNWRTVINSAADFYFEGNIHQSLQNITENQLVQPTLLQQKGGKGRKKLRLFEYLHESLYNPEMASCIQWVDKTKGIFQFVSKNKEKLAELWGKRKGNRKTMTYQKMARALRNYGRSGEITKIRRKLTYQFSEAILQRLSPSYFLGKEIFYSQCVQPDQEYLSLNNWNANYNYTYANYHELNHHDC
# How it was run: as §1
# [5] = target: ELF4 (Homo sapiens, UniProt Q99607 1-663); conditions: protein: recombinant; tags: N-terminal GST; dsDNA, one strand shown
# How it was run: as §1
# [6] = target: T3, ELK4 (Homo sapiens, UniProt P28324-2 1-405); conditions: protein: recombinant; tags: N-terminal GST; dsDNA, one strand shown
# T3 sequence: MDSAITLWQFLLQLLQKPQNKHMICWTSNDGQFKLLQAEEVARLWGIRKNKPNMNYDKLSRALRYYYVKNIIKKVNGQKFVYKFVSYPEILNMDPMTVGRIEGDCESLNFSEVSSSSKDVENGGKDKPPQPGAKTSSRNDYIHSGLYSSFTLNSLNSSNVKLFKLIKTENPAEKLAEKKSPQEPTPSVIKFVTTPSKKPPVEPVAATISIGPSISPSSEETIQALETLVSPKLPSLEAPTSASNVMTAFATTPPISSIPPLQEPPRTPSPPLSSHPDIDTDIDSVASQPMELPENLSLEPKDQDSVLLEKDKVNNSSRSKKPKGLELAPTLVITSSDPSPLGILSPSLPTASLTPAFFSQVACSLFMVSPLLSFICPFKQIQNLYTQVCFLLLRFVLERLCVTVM
# How it was run: as §1
# [7] = target: T4, ETV2 (Homo sapiens, UniProt O00321 1-342); conditions: protein: recombinant; tags: N-terminal GST; dsDNA, one strand shown
# T4 sequence: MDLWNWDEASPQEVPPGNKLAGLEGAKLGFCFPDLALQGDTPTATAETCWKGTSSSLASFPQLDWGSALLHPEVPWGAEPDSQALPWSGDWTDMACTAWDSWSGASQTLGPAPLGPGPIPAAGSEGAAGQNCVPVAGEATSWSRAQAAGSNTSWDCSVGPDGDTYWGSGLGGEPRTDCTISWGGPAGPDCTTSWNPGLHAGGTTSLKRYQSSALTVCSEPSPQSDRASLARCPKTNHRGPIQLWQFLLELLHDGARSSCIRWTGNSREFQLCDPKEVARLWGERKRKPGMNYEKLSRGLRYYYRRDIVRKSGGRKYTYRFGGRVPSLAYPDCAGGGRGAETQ
# How it was run: as §1
# [8] = target: T5, ELF3 (Homo sapiens, UniProt P78545 1-371); conditions: protein: recombinant; tags: N-terminal GST; dsDNA, one strand shown
# T5 sequence: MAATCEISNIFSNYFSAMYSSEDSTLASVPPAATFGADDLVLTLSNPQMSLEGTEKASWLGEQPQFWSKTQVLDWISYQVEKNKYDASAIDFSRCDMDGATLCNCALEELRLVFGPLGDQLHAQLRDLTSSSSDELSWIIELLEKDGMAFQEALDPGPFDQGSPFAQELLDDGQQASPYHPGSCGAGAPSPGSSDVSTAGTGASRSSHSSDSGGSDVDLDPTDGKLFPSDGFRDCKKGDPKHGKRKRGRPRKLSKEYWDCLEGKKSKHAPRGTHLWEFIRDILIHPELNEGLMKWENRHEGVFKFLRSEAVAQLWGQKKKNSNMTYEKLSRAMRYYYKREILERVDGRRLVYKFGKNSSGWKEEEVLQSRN
# How it was run: as §1
# [9] = target: CRX (Homo sapiens, UniProt O43186 1-299); conditions: protein: recombinant; tags: N-terminal GST; dsDNA, one strand shown
# How it was run: as §1
# [10] = target: ETV1 (Homo sapiens, UniProt P50549 1-477); conditions: protein: recombinant; tags: N-terminal GST; dsDNA, one strand shown
# How it was run: as §1
# [11] = target: T6, ERF (Homo sapiens, UniProt P50548 1-548); conditions: protein: recombinant; tags: N-terminal GST; dsDNA, one strand shown
# T6 sequence: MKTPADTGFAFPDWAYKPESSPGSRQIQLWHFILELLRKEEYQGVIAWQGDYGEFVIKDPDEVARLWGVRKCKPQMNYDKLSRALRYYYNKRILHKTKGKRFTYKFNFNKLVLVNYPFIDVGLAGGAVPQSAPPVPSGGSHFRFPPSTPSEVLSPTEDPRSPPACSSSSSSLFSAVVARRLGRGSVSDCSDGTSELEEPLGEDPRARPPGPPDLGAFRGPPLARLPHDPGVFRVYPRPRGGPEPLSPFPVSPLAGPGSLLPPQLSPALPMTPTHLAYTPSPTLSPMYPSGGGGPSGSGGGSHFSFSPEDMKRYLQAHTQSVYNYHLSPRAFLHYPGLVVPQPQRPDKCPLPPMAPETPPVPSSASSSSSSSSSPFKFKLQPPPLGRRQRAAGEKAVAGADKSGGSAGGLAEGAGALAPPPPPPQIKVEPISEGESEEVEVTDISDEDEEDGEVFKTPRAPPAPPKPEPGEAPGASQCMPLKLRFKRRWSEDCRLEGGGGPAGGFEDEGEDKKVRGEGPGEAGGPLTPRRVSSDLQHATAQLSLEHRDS
# How it was run: as §1
# [12] = target: T7, ETV3L (Homo sapiens, UniProt Q6ZN32 1-361); conditions: protein: recombinant; tags: N-terminal GST; dsDNA, one strand shown
# T7 sequence: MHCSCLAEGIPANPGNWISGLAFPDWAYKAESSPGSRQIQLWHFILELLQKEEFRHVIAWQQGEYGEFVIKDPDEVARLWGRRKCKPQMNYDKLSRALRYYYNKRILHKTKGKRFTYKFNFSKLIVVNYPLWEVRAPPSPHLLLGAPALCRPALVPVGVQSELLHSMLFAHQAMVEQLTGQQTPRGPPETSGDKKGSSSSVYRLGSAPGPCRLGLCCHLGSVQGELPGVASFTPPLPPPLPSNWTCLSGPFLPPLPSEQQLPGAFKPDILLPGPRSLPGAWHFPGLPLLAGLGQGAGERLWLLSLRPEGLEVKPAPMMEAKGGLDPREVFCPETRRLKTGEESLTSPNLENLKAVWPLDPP
# How it was run: as §1
# [13] = target: T8, ETS2 (Homo sapiens, UniProt P15036 1-469); conditions: protein: recombinant; tags: N-terminal GST; dsDNA, one strand shown
# T8 sequence: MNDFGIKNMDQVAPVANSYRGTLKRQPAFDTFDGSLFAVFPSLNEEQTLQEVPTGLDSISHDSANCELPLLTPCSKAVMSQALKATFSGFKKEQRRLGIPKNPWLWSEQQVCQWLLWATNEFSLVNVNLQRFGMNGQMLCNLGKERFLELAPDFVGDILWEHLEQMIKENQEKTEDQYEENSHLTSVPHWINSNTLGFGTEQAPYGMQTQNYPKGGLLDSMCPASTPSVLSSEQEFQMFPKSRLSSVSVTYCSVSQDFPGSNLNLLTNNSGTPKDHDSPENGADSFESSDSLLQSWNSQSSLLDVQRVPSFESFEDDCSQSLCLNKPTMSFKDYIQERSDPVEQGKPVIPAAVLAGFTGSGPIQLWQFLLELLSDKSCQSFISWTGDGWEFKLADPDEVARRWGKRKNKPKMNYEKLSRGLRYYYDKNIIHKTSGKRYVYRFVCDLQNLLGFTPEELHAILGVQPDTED
# How it was run: as §1
# [14] = target: T9, SPDEF (Homo sapiens, UniProt O95238 1-335); conditions: protein: recombinant; tags: N-terminal GST; dsDNA, one strand shown
# T9 sequence: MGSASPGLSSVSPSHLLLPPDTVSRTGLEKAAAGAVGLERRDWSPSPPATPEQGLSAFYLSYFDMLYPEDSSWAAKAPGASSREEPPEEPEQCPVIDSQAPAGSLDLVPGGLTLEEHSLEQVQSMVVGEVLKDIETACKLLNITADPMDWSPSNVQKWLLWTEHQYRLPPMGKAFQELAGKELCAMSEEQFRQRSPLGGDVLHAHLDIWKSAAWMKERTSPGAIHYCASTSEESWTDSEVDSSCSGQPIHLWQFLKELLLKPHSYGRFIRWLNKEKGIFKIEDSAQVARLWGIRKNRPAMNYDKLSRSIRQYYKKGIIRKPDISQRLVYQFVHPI
# How it was run: as §1
# [15] = target: T10, ETV7 (Homo sapiens, UniProt Q9Y603 1-341); conditions: protein: recombinant; tags: N-terminal GST; dsDNA, one strand shown
# T10 sequence: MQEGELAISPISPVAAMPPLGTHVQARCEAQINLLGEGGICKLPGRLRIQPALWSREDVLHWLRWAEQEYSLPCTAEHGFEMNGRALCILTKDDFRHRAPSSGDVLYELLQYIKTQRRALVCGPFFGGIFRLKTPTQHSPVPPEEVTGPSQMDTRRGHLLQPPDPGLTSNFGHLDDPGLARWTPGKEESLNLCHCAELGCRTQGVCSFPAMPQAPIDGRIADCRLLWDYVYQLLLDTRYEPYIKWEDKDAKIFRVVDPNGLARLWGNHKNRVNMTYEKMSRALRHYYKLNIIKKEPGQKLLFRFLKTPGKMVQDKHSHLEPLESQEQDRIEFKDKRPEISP
# How it was run: as §1
# [16] = target: T11, ELF5 (Homo sapiens, UniProt Q9UKW6-2 1-255); conditions: protein: recombinant; tags: N-terminal GST; dsDNA, one strand shown
# T11 sequence: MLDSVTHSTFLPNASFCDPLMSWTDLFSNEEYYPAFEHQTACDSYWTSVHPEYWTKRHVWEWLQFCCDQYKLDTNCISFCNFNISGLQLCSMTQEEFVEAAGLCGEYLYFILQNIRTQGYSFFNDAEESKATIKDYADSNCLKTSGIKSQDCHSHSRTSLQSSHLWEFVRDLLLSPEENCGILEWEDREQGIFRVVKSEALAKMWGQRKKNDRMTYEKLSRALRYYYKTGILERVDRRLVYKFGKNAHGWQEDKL
# How it was run: as §1
# [17] = target: T12, ETV3 (Homo sapiens, UniProt P41162-2 1-143); conditions: protein: recombinant; tags: N-terminal GST; dsDNA, one strand shown
# T12 sequence: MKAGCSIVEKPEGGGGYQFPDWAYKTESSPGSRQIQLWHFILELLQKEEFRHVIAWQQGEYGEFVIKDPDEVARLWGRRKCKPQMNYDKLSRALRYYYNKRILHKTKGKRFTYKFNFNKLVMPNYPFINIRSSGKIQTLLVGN
# How it was run: as §1
# [18] = target: ETV6 (Homo sapiens, UniProt P41212 1-452); conditions: protein: recombinant; tags: N-terminal GST; dsDNA, one strand shown
# How it was run: as §1
# ETV6, sequence (P41212 whole entry): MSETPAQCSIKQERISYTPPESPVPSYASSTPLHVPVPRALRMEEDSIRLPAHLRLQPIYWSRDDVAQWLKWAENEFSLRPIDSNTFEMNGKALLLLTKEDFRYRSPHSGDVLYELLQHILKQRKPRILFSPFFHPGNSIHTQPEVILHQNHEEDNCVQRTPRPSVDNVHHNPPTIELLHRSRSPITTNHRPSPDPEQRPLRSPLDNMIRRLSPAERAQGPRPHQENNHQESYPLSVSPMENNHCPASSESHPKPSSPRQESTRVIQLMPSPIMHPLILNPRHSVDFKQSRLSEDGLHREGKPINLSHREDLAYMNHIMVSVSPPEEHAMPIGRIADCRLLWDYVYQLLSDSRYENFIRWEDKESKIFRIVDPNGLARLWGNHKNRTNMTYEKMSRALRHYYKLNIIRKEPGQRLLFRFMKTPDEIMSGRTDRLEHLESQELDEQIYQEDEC
# ETV1, sequence (P50549 whole entry): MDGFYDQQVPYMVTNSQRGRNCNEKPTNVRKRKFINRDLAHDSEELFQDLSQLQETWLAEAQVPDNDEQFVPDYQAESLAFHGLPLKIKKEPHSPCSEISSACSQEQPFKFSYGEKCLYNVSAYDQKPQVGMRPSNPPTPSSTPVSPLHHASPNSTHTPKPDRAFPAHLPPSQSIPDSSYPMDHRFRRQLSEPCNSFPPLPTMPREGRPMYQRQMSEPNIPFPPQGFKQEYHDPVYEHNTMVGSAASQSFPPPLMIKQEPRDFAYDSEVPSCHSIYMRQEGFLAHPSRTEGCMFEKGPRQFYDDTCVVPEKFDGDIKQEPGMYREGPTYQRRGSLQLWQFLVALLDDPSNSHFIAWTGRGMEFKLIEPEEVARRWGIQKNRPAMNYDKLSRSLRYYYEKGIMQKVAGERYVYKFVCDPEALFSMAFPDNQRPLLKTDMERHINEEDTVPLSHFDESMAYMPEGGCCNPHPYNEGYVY
# ETV5, sequence (P41161 whole entry): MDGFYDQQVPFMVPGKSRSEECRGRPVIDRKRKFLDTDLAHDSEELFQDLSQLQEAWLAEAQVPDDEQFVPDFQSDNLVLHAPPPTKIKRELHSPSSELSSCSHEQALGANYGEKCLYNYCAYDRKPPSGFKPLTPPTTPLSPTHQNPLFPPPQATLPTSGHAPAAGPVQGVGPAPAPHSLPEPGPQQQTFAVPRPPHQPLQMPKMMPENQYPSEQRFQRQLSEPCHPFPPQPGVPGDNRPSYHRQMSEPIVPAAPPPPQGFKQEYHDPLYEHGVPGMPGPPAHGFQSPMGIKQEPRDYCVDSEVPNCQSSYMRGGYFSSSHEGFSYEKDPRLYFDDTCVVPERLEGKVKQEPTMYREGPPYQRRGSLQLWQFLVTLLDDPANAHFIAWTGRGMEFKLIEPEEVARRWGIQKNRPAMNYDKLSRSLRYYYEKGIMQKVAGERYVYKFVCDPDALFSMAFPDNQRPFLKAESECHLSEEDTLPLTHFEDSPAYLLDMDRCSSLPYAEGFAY
# CRX, sequence (O43186 whole entry): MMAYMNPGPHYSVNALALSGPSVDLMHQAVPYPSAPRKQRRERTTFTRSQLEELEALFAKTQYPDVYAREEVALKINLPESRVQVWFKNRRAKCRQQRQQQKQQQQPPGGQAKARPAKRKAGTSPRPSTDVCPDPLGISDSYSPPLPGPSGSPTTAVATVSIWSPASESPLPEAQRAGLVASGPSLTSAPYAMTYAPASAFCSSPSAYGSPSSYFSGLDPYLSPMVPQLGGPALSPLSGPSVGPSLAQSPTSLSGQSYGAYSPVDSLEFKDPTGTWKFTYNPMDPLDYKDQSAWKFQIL
# HSF1, sequence (Q00613 whole entry): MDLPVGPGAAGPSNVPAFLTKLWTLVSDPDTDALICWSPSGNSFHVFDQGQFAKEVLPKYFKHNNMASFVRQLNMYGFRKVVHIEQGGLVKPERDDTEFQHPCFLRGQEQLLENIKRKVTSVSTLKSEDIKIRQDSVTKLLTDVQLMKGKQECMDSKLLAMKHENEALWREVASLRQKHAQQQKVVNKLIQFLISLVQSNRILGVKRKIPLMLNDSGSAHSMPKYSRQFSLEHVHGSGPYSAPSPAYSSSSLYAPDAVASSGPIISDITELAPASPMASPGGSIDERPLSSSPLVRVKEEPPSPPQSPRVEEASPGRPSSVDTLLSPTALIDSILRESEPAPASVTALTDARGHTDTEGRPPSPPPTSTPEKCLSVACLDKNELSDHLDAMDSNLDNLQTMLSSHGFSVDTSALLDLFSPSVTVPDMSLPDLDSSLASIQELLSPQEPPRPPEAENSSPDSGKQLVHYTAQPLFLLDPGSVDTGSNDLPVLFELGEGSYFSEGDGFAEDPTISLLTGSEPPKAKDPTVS
# ELF4, sequence (Q99607 whole entry): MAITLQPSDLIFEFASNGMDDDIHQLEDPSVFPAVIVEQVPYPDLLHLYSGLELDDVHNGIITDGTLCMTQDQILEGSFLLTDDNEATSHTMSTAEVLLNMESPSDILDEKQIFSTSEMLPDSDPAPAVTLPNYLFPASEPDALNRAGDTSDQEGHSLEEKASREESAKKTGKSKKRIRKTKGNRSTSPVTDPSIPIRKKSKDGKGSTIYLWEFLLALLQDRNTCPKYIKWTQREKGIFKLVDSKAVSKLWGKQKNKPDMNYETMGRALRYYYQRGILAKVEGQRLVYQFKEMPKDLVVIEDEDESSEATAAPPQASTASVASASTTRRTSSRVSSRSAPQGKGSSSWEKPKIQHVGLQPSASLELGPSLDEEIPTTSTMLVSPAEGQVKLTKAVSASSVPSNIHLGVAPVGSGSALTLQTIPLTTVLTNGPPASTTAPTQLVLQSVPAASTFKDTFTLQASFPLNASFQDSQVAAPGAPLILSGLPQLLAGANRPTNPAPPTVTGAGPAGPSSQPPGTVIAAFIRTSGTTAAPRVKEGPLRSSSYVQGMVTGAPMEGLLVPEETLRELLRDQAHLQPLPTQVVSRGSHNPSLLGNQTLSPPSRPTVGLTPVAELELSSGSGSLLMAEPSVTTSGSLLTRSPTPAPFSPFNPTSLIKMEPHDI
sequence,measurement,setting,value
ACTAGC,binding signal,[1],"1.11 fold enrichment (6-mer frequency, TF over GST control)"
same,binding signal,[2],"1.2 fold enrichment (6-mer frequency, TF over GST control)"
same,binding signal,[3],"1.32 fold enrichment (6-mer frequency, TF over GST control)"
same,binding signal,[4],"1.17 fold enrichment (6-mer frequency, TF over GST control)"
same,binding signal,[5],"1.17 fold enrichment (6-mer frequency, TF over GST control)"
same,binding signal,[6],"1.24 fold enrichment (6-mer frequency, TF over GST control)"
same,binding signal,[7],"1.3 fold enrichment (6-mer frequency, TF over GST control)"
same,binding signal,[8],"1.01 fold enrichment (6-mer frequency, TF over GST control)"
same,binding signal,[9],"1.11 fold enrichment (6-mer frequency, TF over GST control)"
same,binding signal,[10],"1.19 fold enrichment (6-mer frequency, TF over GST control)"
same,binding signal,[11],"1.19 fold enrichment (6-mer frequency, TF over GST control)"
same,binding signal,[12],"1.16 fold enrichment (6-mer frequency, TF over GST control)"
same,binding signal,[13],"1.16 fold enrichment (6-mer frequency, TF over GST control)"
same,binding signal,[14],"1.15 fold enrichment (6-mer frequency, TF over GST control)"
same,binding signal,[15],"1.16 fold enrichment (6-mer frequency, TF over GST control)"
same,binding signal,[16],"1.13 fold enrichment (6-mer frequency, TF over GST control)"
same,binding signal,[17],"1.15 fold enrichment (6-mer frequency, TF over GST control)"
same,binding signal,[18],"1.2 fold enrichment (6-mer frequency, TF over GST control)"
